# Rows were chosen to be rich in hits. Some 7.3% of all compounds tested hit in one or more screens of this group.
# FLuc counter: firefly luciferase modulation, counter-screen for miR-21 project; P08659; purified FLuc, Km substrates, luminescence inhibition; Potency, µM (highest dose often 57.5 µM), for the others: top-dose activity change, negative = inhibition, actives largely listed as inhibitors; 360,000 tested, 6.9% active;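 note: plate controls were vehicle for no effect and reference inhibitor for full effect; nearly all actives have a fitted effect of over 55% in size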
# Target sequence (P08659 whole entry, looked up): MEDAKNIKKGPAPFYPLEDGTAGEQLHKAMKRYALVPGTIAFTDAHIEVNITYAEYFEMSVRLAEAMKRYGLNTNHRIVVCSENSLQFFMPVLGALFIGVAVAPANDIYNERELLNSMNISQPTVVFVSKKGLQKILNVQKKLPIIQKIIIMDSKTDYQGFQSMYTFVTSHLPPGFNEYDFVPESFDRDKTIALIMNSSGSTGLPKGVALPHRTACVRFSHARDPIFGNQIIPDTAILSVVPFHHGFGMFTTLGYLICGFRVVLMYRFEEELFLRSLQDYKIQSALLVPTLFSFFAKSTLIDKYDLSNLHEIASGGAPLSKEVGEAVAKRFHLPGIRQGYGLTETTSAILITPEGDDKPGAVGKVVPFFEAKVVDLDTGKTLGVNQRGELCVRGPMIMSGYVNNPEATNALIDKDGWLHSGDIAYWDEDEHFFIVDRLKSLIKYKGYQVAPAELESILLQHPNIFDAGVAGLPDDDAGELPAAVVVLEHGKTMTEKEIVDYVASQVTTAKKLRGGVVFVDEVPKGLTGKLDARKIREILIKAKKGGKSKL
#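 Purified P. pyralis luciferase (10nM final) with 10uM D-luciferin and 10uM ATP (Km levels) in 50mM Tris acetate pH 7.5, 10mM Mg acetate, 0.01% Tween-20, 0.05% BSA; qHTS 6-point titration, ~60 µM downward; luminescence read.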
# ELG1 genotoxic: inducers of genotoxicity in HEK293T ELG1-luciferase cells; HEK293T ELG1-luciferase reporter, luminescence, 16 h; Potency, µM (series often up to 46 µM), for inactives: at the top dose activity change, positive = activation, actives largely listed as activators; 330,000 tested, 1.3% active; note: % of control where 0% means no effect; nearly all actives have a fitted effect of over 60% in size
#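 Luminescence read-out: rising ELG1-luciferase signal, reflecting elevated ELG1 protein under genetic stress, flags genotoxic compounds. Cells were treated for 16 hr at 37 °C before ONE-Glo detection.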
# Rab9 prom act: activators of Rab9 promoter. 320,000 tested, 2.8% active. Huh7 Rab9 promoter-luciferase reporter, luminescence, 24 h. Potency, µM (titrated, usually from 9.22 µM), inactives show at the top dose activation, negative = inhibition, hits mostly activators. AID 485297; note: % of control where 0% means no effect; nearly all actives have a fitted effect of over 60% in size
#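 Cell-based reporter: Huh7 stable for Rab9 promoter-driven luciferase, plated in reduced-serum medium with 10% FBS at 1500 cells/well, compound-treated 24 h at 37 °C, luminescence read after 10 min reagent.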
# NPC1 prom act: activators of NPC1 promoter. Potency, µM (highest dose often 9.22 µM), for the others: top-dose activation, hits mostly activators. 320,000 tested, 2.4% active. Huh7 NPC1 promoter luciferase reporter, 24 h; note: % of control where 0% means no effect; nearly all actives have a fitted effect of over 60% in size
#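 In 1536-well qHTS, Huh7 cells harboring an NPC1 promoter–luciferase construct received compound for 24 h; activation was quantified by luminescence following luciferase reagent addition.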
# KinaseGlo FLuc: Kinase-Glo luciferase inhibition (counter-screen); Kinase-Glo luciferase, ATP luminescence, 8 min; 200,000 tested, 0.28% active; AID 1379; Potency, µM (titrated, usually from 38.3 µM), without a hit: at the highest dose activity change, negative = inhibition, most hits filed as inhibitors; Q27757; note: % is set by controls: 0 for no effect and ±100 for the full control effect; nearly all actives have a fitted effect of over 60% in size
#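 Substrate mix (final 50 mM imidazole pH 7.2, 50 mM KCl, 7 mM MgCl2, 10 uM ATP, 0.01% Tween 20, 0.05% BSA) plus pin-tool compound, then Kinase-Glo detection mix; 8 min ambient, luminescence read.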
# SMN2 splice enh: SMN2 splice variant enhancement; HEK293 SMN2-luciferase splicing reporter, luminescence, 30-36 h; Potency, µM (series often up to 46.1 µM), for the others: top-dose activity change, positive = activation, most hits filed as activators; AID 1458; 210,000 tested, 2.8% active; note: % of control where 0% means no effect; nearly all actives have a fitted effect of over 55% in size
#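 HEK293 cells carry an SMN2 […]–luciferase reporter in which exon 7 inclusion puts luciferase in frame. Cells were plated 10-12 h before compound addition, then incubated 30-36 h at 37C. ONE-Glo luminescence was read; sodium butyrate at 4.5 mM final served as control.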
# Numbers without * were called inactive; ? = inconclusive; / = no result shown; [ ] = remark or other dose. Calls come from the whole dose curve; as a rule, active = well fitted curve in the direction sought with a large enough effect; inconclusive = small, poorly fitted or top-dose-only effect, or another doubt; inactive = no such curve, though single readings can be large; an effect the other way counts as inactive or inconclusive. Potency is the fitted concentration of half-maximal effect.
SMILES,FLuc counter,ELG1 genotoxic,Rab9 prom act,NPC1 prom act,KinaseGlo FLuc,SMN2 splice enh
NC(=O)[C@@H]1CCCN1C(=O)c1ccc2oc(CCc3ccccc3)nc2c1,-19.0%,?,?,?,/,/
N#Cc1c(/N=C/c2cccs2)sc2c1CCC2,1.51µM*,7.08µM*,2µM*,3.16µM*,?,17.8µM*
O=c1[nH]c(CCl)nc2cc(-c3ccc(F)cc3)sc12,0.301µM*,?,-43.3%,-0.3%,/,/
CC(=O)c1ccc(N2CCN(C(=O)c3ccc4c(Cl)c5c(nc4c3)CCCC5)CC2)cc1,-0.3%,-0.1%,-1.3%,0.6%,/,/
O=C(Nc1cccc(O)c1)c1ccc(C(F)(F)F)cc1,12µM*,18.3%,?,?,-13.2%,/
O=C(/C=C/c1cccs1)Nc1cccnc1,5.36µM*,?,2.82µM*,?,?,17.8µM*
CCCCOc1ccc(-c2nc(SCC(N)=O)n[nH]2)cc1,10.7µM*,11.9%,25.5%,?,-1.0%,9.6%
Cc1nn(-c2ccccc2)c(C)c1/C=N/NC(=O)c1cc(O)cc(O)c1,19µM*,-14.9%,-4.2%,-0.2%,/,/
Cc1ccc(/C=N/Nc2cn[nH]c(=O)n2)o1,-16.4%,3.0%,11.7%,-1.8%,-5.2%,13.3%
Cc1ccc(NC(=O)COC(=O)c2nn(-c3ccc(Cl)cc3)cc2O)cc1,/,10.8%,/,/,/,/
CN(C)c1ccc(NC(=O)CCn2c(=S)oc3ccccc32)cc1,4.26µM*,15.6%,16.7%,12.7%,-0.1%,1.2%
CCOc1ccccc1OCC(=O)Nc1cccc(S(=O)(=O)NC2=NCCCCC2)c1,-0.6%,-3.9%,-4.1%,1.5%,/,/
N#Cc1c(-c2ccccc2Cl)noc1/C=C/Nc1ccc(C(=O)O)cc1,23.9µM*,10.7%,6.4%,5.1%,-18.9%,/
CC(C)C(=O)Nc1cccc(C(=O)Nc2nnc(C(C)(C)C)s2)c1,13.5µM*,2.0%,11.3%,0.7%,-3.1%,-6.4%
Cc1ccc(NC(=O)CSc2nc3c(c(=O)[nH]2)CN(Cc2ccccc2)CC3)cc1Cl,-11.8%,/,/,/,/,/
COc1ccc(C(=O)O)cc1S(=O)(=O)Nc1ccc(C)cc1,-13.0%,1.5%,5.0%,-28.3%,3.9%,9.3%
CC(C)(C)c1ccc(/C=C(\C#N)C(=O)Nc2ccccn2)cc1,8.49µM*,-4.6%,-2.0%,2.0%,/,/
COc1cc(NC(=O)c2csc(N)n2)cc(C(=O)Nc2cccc(C(F)(F)F)c2)c1,?,-14.4%,-21.5%,20.8%,/,/
Cc1ccc(OCC(=O)NNC(=O)CSc2ncc(C#N)c(N)n2)cc1,-15.2%,0.1%,-13.8%,-5.4%,-0.1%,-3.3%
Cc1ccc(O)c(NC(=S)NC(=O)CC(C)C)c1,16.9µM*,?,?,?,-4.8%,12.6µM*
CC1(C)CC(/C=C/c2ccccc2)=Nc2ccccc2N1,4.26µM*,14.8%,?,?,/,/
CC(Oc1ccc(Cl)cc1Cl)C(=O)OCn1nnc2ccccc2c1=O (stereo unspecified),-0.2%,1.1%,1.4%,-3.9%,-1.0%,-6.3%
O=C(N/N=C/c1ccc(-c2ccc(Br)cc2)o1)c1ccc2c(c1)OCO2,-2.9%,9.9%,?,1.2%,0.5%,-12.8%
N/C(=N\S(=O)(=O)c1cc(C(F)(F)F)cc(C(F)(F)F)c1)c1ccccc1,-0.5%,-5.4%,-0.6%,-1.5%,/,/
CCOc1ccccc1NC(=O)CCc1c(C)nc2c3cccnc3nn2c1C,1.3%,/,/,/,/,-4.3%
SMILES,FLuc counter,ELG1 genotoxic,Rab9 prom act,NPC1 prom act,KinaseGlo FLuc,SMN2 splice enh
Cc1ccsc1CN1CCc2nc(Nc3ccccc3)ncc2C1,12µM*,/,/,/,/,/
O=C(Nc1ccc(Br)c(C(F)(F)F)c1)c1ccccc1,19µM*,2.0%,-1.4%,-3.7%,1.7%,-12.7%
O=c1c2ccccc2cnn1CCOc1cccc(Br)c1,9.53µM*,?,?,3.55µM*,/,/
N#CC(=C1CCCC1)c1nc(-c2cc3ccccc3oc2=O)cs1,2.13µM*,?,3.16µM*,?,-3.0%,?
Cc1ccccc1N=Nc1ccc(O)c2ncccc12,-8.4%,11.6µM*,-28.2%,-12.4%,-0.7%,-102.8%
CCC(=O)c1ccc(OCC(=O)OCC(=O)c2cc(C)n(CC3CCCO3)c2C)cc1 (stereo unspecified),-24.9%,-0.1%,-4.4%,3.8%,/,/
COc1ccc(-n2nc3ccccc3n2)cc1,?,5.3%,28.4%,19.2%,-1.6%,6.9%
c1ccc(-c2noc(C3CCCCC3)n2)nc1,10.7µM*,6.51µM*,2.82µM*,?,?,11.2µM*
COC(=O)c1ccc(CSc2nc3ccccc3o2)cc1,1.07µM*,?,0.891µM*,1.58µM*,-6.9%,22.4µM*
CCc1nnc(NC(=O)CCS(=O)(=O)Cc2ccccc2)s1,0.1%,-3.2%,-2.7%,0.1%,/,/
O=C(COc1ccc(Cl)cc1Cl)N1CCNC1=O,-12.3%,4.7%,-6.6%,3.0%,/,/
O=C(COC(=O)c1ccc2ncsc2c1)Nc1cccc(Cl)c1,0.2%,0.4%,-2.5%,-29.5%,/,/
COc1cccc(NC(=S)N2CCC(c3ccc(C)cc3)C2)c1 (stereo unspecified),13.5µM*,6.7%,?,29.4%,/,/
C(=C\c1nnc2c3ccccc3ncn12)/c1ccccc1,1.69µM*,?,3.16µM*,4.47µM*,-4.2%,14.1µM*
COc1ccccc1CN(C)C(=O)c1cc(-c2cccs2)nc2ccccc12,-1.8%,-29.6%,-5.0%,-7.5%,/,/
Cc1ccc(C)c(-c2csc(NC(=O)C3=COCCO3)n2)c1,?,?,0.5%,-1.6%,/,/
Cc1ccccc1N=Nc1c(C)[nH]n(-c2ccccc2)c1=O,?,-0.7%,0.3%,2.1%,3.7%,/
CCCCc1ccc(Nc2ncccc2C#N)cc1,9.53µM*,?,2.82µM*,?,?,?
CC(C)N(C(=O)COC(=O)c1ccc(Cl)nc1)C(C)C,-0.4%,2.3%,0.2%,-1.4%,-1.6%,7.6%
Cc1ccc(C(=O)c2coc3ccc(O)cc23)cc1,1.07µM*,?,19.7%,?,/,/
COCC1CCCN(C(=O)c2ccc3oc(CCCc4ccccc4)nc3c2)C1 (stereo unspecified),?,1.2%,11.4%,3.7%,/,/
O=C(N/N=C\c1ccc(Cl)cc1)c1sccc1-n1cccc1,2.4%,-0.1%,17.4%,29.1%,0.8%,-7.2%
O=C(CN1C(=O)S/C(=C\C=C\c2ccccc2)C1=O)Nc1ccc(C(=O)O)cc1,6.01µM*,7.8%,3.1%,3.0%,/,/
NC(=O)c1ccccc1N/C=C/C(=O)c1ccccc1,0.849µM*,0.92µM*,0.562µM*,0.562µM*,11.2µM*,7.08µM*

# Compound activity as filed in PubChem.
